Hits are enriched below; roughly 2.1% of the tested compounds scored in any of these assays.
MITF TRPM1 inh: reduces MITF-dependent TRPM1 promoter luciferase signal | SK-MEL-5 TRPM1 promoter luciferase, 24 h | inhibition, % at 12.5 µM | 0.83% of 330,000 active | AID 488899;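 active = mean inhibition across replicates of 60% or more, whatever share of single replicates reaches that level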
PAX8 inh HTS: lowers PAX8-driven luciferase in RMG-I cells. AID 652154. RMG-I TPO-luciferase reporter, SteadyGlo, 24 h. 1.2% of 360,000 active. inhibition, % at 12.6 µM;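 active = mean replicate inhibition at least 60% with every replicate also reaching 60%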;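 also: luciferase light reporting Pax8 driven TPO promoter activity; plate controls were median of neutral control wells for no effect and mitoxantrone controls for full effect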
EBV LMP1 NFkB: reduces LMP1-driven NF-kappaB luciferase signal; LMP1-induced NF-kappaB luciferase reporter cells, luminescence; inhibition, % at 12.5 µM; 0.69% of 350,000 active; AID 504558; in the data active = inhibition above about 41%;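 also: 0% = neutral control wells and 100% = reference inhibitor control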
aSyn 5UTR inh: 5' untranslated region of α-synuclein, MLPCN primary screen; alpha-synuclein 5'UTR reporter, inhibitor activity; 0.82% of 300,000 active; inhibition, % (tested at 7.5 µM); in the data active = inhibition above about 60%;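 also: H4 neuroglioblastoma cells stably carrying SNCA 5'UTR luciferase fusion; 0% = DMSO wells and 100% = positive control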
Shn3 inh set2: Schnurri-3 reporter inhibition in Clone20 osteoblasts; inhibition, % at 12.5 µM; Clone20 osteoblast Shn3 3'UTR firefly luciferase, 24 h; 0.52% of 360,000 active;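 active = mean inhibition of at least 75% with every replicate also reaching 75%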;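 also: 0% = median of neutral control wells and 100% = pilot-screen positive control compound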
The depositor's hits bear a star; . = not tested or not shown; ! = repeats disagree.

SMILES | MITF TRPM1 inh | PAX8 inh HTS | EBV LMP1 NFkB | aSyn 5UTR inh | Shn3 inh set2
COCCCn1c(N)c(C(=O)NCCC(C)C)c2nc3ccccc3nc21 | -4.5 | . | -4.4 | 13.3 | 12.8
ClCCN(CCCl)c1ccc(C=NNc2ncccn2)cc1 | -33.8 | -18.4 | 16.4 | . | -52.9
CC(=O)c1c(O)n(-c2cccc(Cl)c2)c(=O)[nH]c1=O (tested in a mixture with another compound) | 2.5 | 3.9 | 2.3 | -21.3 | -6.2
O=C(NCCN1CCC2(CC1)C(=O)NCN2c1ccccc1)c1cc(C(F)(F)F)ccc1C(F)(F)F | . | -32.8 | . | . | .
Cc1nc2c(-c3ccccc3)c(C)nn2c(C)c1CCC(=O)N1CCC2(CC1)OCCO2 | 23.2 | -2.3 | 9.2 | 28.3 | -6.2
COc1ccc(N2C(=O)NC(=O)/C(=C\c3cn(CC(=O)N4CCOCC4)c4ccccc34)C2=O)c(OC)c1 | -5.0 | 11.6 | 0.4 | -16.0 | 3.7
COc1cc2c(cc1OC)C1C(=O)c3ccc4c(c3OC1CO2)CC(C(C)C)O4 (configuration not stated) | 40.0 | 26.2 | 16.6 | . | 85.1*
CC(C)[C@H]1C(=O)O[C@H](C(C)C)C(=O)N(C)[C@@H](C(C)C)C(=O)O[C@H](C(C)C)C(=O)N(C)[C@@H](C(C)C)C(=O)O[C@H](C(C)C)C(=O)N1C | 77.5* | . | 56.3* | 85.7* | 89.8*
CN(C)CC1CSCCC1(O)c1ccc(Cl)cc1 (configuration not stated) | 11.7 | 13.1 | -1.0 | 7.7 | -2.6
O=[N+]([O-])c1ccccc1CCl | 13.6 | . | 1.6 | . | -13.7
CN1[C@@H]2CC[C@H]1CC(OC(=O)C1C=Nc3ccccc31)C2 (some centres not stated) | -4.0 | -5.2 | 81.9* | -10.9 | -14.5
COC(=O)C(Cc1ccc(N(CCCl)CCCl)cc1)N=Cc1ccccc1O (configuration not stated) | 62.2* | 97.0* | 72.8* | 27.4 | 54.1
CCOC(=O)c1c(C)n(C(C)C)c2ccc(OC(=O)c3ccc(N4C(=O)CCC4=O)cc3)cc12 | 3.5 | -7.3 | -11.9 | 1.3 | 6.1
CC(C)(C)[C@]1(O)C[C@@H]2OC(=O)C[C@@]23C(=O)O[C@@H]2OC(=O)[C@@H](O)C213 (some centres not stated) | -0.7 | -25.3 | -0.2 | . | -7.9
CCN(CC)c1ccc(C=C2C(=O)N(C)C(=S)N(C)C2=O)o1 | -39.8 | 77.7* | -9.8 | -86.2 | -39.0
O=C1NC(=O)N(CCc2ccc(F)cc2)C(=O)/C1=C/c1ccco1 | 34.4 | 6.6 | 9.9 | -1.0 | -6.2
N#Cc1ncc(N=Cc2ccc(N(CCCl)CCCl)cc2)s1 | 10.0 | 3.8 | 59.2* | . | 21.8
COc1ccc(-[n+]2c(-c3ccccc3)cc(-c3ccccc3)cc2-c2ccccc2)cc1 | . | 92.5* | . | 81.5* | .
O=[N+]([O-])c1ccccc1-c1cc(-c2ccccc2)cc(-c2ccccc2)[n+]1Cc1ccccc1Cl | . | 86.1* | . | 63.8* | .
CC[C@@]1(O)C(=O)OCc2c1cc1n(c2=O)Cc2cc3ccccc3nc2-1 | . | . | . | 116.0* | .
Cc1nc2cc(-c3cccc(F)c3)nn2c(C)c1CCC(=O)N1CCC2(CC1)OCCO2 | 6.1 | 9.5 | -3.3 | 77.4* | 36.4
COC(=O)C1=C(c2ccc(F)cc2OCc2ccccc2)C[C@@H]2CC[C@H]1N2C(=O)NC1CCCCC1 | 8.9 | 29.9 | -3.2 | . | 45.3
CCCCC1(CCCC)C(=O)NC(=Nc2cccc(C)c2)NC1=O | -6.5 | 4.9 | -0.8 | -0.1 | -28.4
O=C(Cc1cccnc1)N1CCCCN2[C@H](CO)[C@H](c3ccc(C#CC4CCCC4)cc3)[C@H]2C1 | . | 0.1 | . | . | .
Cc1onc(-c2ccccc2)c1C(=O)N1CCC2(CC1)OCCO2 | -1.3 | . | -1.5 | 3.0 | 15.1
SMILES | MITF TRPM1 inh | PAX8 inh HTS | EBV LMP1 NFkB | aSyn 5UTR inh | Shn3 inh set2
NCC(CC(=O)O)C1CCCCC1 (configuration not stated) | -4.1 | . | -19.3 | 9.5 | -15.4
O=[N+]([O-])c1ccc(-[n+]2c(-c3ccccc3)cc(-c3ccccc3)cc2-c2ccccc2)cc1 | 0.6 | -2.9 | -1.8 | -1.4 | 3.3
Cc1nn(Cc2ccc(Cl)cc2Cl)c(Cl)c1C(=O)O | 5.5 | -10.8 | -2.3 | 11.6 | -2.3
CC(C)N1C(=O)/C(=C/C=C/c2ccco2)C(=O)N(Cc2ccco2)C1=O | 71.3* | -27.6 | -21.6 | -30.8 | 51.5
OC(COCc1ccc(Cl)cc1)CN1CC=C(c2ccccc2)CC1 (configuration not stated) | 18.8 | 0.6 | 7.1 | 14.0 | -13.7
Cc1ccc(NC(=O)CN2C(=O)CN=C(c3ccccc3)c3cc(Cl)ccc32)cc1 | -2.2 | 32.4 | 3.2 | 16.9 | 4.8
COC(=O)C1=C(c2ccc(OCc3ccccc3)cc2)C[C@@H]2CC[C@H]1N2C(=O)NCCCCc1ccccc1 | . | 61.7* | -0.5 | . | 82.3
Nc1cc(Cl)c2nonc2c1[N+](=O)[O-] | 93.1* | 76.1* | 0.4 | . | 94.8*
C[C@@H]1O[C@@H](O[C@@H]2C=C3CC[C@@H]4C(CC[C@]5(C)[C@@H](c6ccc(=O)oc6)CC[C@]45O)[C@@]3(C)CC2)[C@H](O)[C@H](O)[C@H]1O (some centres not stated) | 83.4* | 108.4* | 82.3* | . | 2.9
Oc1ccc(-[n+]2c(-c3ccccc3)cc(-c3ccccc3)cc2-c2ccccc2)cc1 | 83.6* | 90.2* | 31.9 | 2.7 | 21.6
Cc1cc(C)cc(N2C(=O)NC(=O)/C(=C\c3cccn3-c3ccccc3)C2=O)c1 | 66.2* | 15.9 | 8.5 | -9.1 | 74.0
COC(=O)C1=C(c2ccc(F)cc2OCc2ccccc2)C[C@@H]2CC[C@H]1N2C(=O)NC(C)C | -1.5 | 1.8 | 49.4* | . | 20.2
S=C=Nc1cccc(C2(N3CCCCC3)CCCCC2)c1 | 75.0* | -14.4 | -12.3 | . | -3.8
Cc1ccc2nc(-c3ccc(CN4CCC(n5c(=O)[nH]c6ccccc65)CC4)cc3)c(-c3ccccc3)nc2c1 | . | 64.9* | . | . | .
COC(=O)C12OCC34C(CC5C(C)=C(O)C(=O)CC5(C)C3C(O)C1O)OC(=O)C(OC(=O)/C=C(\C)C(C)C)C24 (configuration not stated) | 84.6* | 95.9* | 95.4* | . | 98.8*
c1ccc(C2(N3CCCCC3)CCCCC2)cc1 | -3.2 | . | -3.1 | . | 7.0
COC(=O)C1=C(c2cccc(Cl)c2)C[C@@H]2CC[C@H]1N2C(=O)N1CCCC1 | -0.9 | -8.8 | 2.6 | . | 1.9
O=C1CC(=O)N(c2ccc(Cl)cc2Cl)C(=O)N1 | 1.9 | -3.6 | -2.7 | -5.6 | -2.4
Cc1cccc(N=C2c3cc([N+](=O)[O-])ccc3-c3c2cc([N+](=O)[O-])cc3[N+](=O)[O-])c1 | 41.6 | 65.9* | 16.5 | . | -21.4
CC(C)OP(=O)(OC(C)C)C(O)c1ccc(Br)cc1 (configuration not stated) | -8.4 | . | 1.3 | 9.1 | 12.6
C=CCN1CC[C@]23c4c5ccc(O)c4OC2[C@H](O)CC[C@@]3(O)[C@H]1C5 (some centres not stated) | 2.7 | . | 7.9 | . | 7.1

Assay outcomes: PubChem BioAssay, Broad Institute
